Data: PubChem BioAssay AID1159580 (chemical genetic matrix, 2015)
The campaign covered roughly 5,500 compounds. About 2,000 (36%) were called active. About 18% were inconclusive and are not listed. No stated cut-off is given here; in the data, active means normalized growth mostly below about 0.91 (no sharp cut-off); inconclusive means no clear call, values can overlap the other calls; inactive means mostly above about 0.92. Some of the results follow.

Experiment: chemical genetic growth profiling, strain panel (AID 1159580);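 further: tested at 20 µM; growth read once vehicle control cultures reached saturation at 30 °C; 1 = growth at the plate median or of vehicle wells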
Conditions: S. cerevisiae deletion strains, growth OD

Measured: normalized growth

CCC1(C2=NCCN2)Cc2ccccc2O1 (stereo not given)
inactive: locus YAL021C, strain ccr4, stronger effect = lower value 0.996 | locus YAL026C, strain drs2, stronger effect = lower value 1.01 | locus YAL030W, strain snc1, stronger effect = lower value 1.01 | locus YAL040C, strain CLN3, stronger effect = lower value 1.07 | locus YBL061C, strain skt5, stronger effect = lower value 1 | locus YBR009C, strain hhf1, stronger effect = lower value 1.01 | locus YBR023C, strain chs3, stronger effect = lower value 1.01 | locus YBR171W, strain sec66, stronger effect = lower value 1.02 | locus YBR231C, strain swc5, stronger effect = lower value 0.998 | locus YBR279W, strain paf1, stronger effect = lower value 1.01 | locus YCL011C, strain gbp2, stronger effect = lower value 1.02 | locus YCL016C, strain dcc1, stronger effect = lower value 1 | locus YCL061C, strain MRC1 (second series), stronger effect = lower value 1.01 | locus YCL061C, strain MRC1, stronger effect = lower value 1 | locus YCL069W, strain vba3, stronger effect = lower value 1.01 | locus YCR088W, strain abp1, stronger effect = lower value 1.02 | locus YDL005C, strain med2, stronger effect = lower value 1 | locus YDL040C, strain nat1, stronger effect = lower value 1.01 | locus YDR001C, strain nth1, stronger effect = lower value 1.01 | locus YDR069C, strain doa4, stronger effect = lower value 1 | locus YDR137W, strain rgp1, stronger effect = lower value 1.01 | locus YDR159W, strain sac3, stronger effect = lower value 0.991 | locus YDR195W, strain ref2 0.967 | locus YDR297W, strain sur2, stronger effect = lower value 1 | locus YDR334W, strain swr1, stronger effect = lower value 1.01 | locus YDR335W, strain msn5, stronger effect = lower value 1.01 | locus YDR363W, strain ESC2, stronger effect = lower value 1.03 | locus YDR392W, strain spt3, stronger effect = lower value 0.818 | locus YEL003W, strain gim4, stronger effect = lower value 1.01 | locus YEL037C, strain rad23, stronger effect = lower value 1.01 | locus YEL061C, strain CIN8 (second series), stronger effect = lower value 1.01 | locus YER002W, strain NOP16, stronger effect = lower value 1.01 | locus YER015W, strain faa2, stronger effect = lower value 1 | locus YER016W, strain bim1, stronger effect = lower value 1.01 | locus YER111C, strain swi4, stronger effect = lower value 1.01 | locus YER155C, strain BEM2 (second series), stronger effect = lower value 0.973 | locus YFR010W, strain ubp6, stronger effect = lower value 1.01 | locus YGL167C, strain pmr1, stronger effect = lower value 1 | locus YGL173C, strain kem1, stronger effect = lower value 1.01 | locus YGL227W, strain vid30, stronger effect = lower value 1.01 | locus YGL240W, strain doc1, stronger effect = lower value 0.989 | locus YGL253W, strain hxk2, stronger effect = lower value 1.02 | locus YHR013C, strain ard1, stronger effect = lower value 0.964 | locus YHR027C, strain rpn1, stronger effect = lower value 1.01 | locus YHR142W, strain chs7, stronger effect = lower value 1.02 | locus YJL092W, strain hpr5, stronger effect = lower value 1.01 | locus YJL095W, strain BCK1 (second series), stronger effect = lower value 1.01 | locus YJL115W, strain asf1, stronger effect = lower value 1 | locus YJL129C, strain trk1, stronger effect = lower value 0.996 | locus YJL154C, strain vps35, stronger effect = lower value 1.01 | locus YJL164C, strain tpk1, stronger effect = lower value 0.995 | locus YJL166W, strain qcr8, stronger effect = lower value 1 | locus YJL187C, strain SWE1, stronger effect = lower value 1.01 | locus YKL160W, strain elf1, stronger effect = lower value 0.99 | locus YKR026C, strain gcn3, stronger effect = lower value 1.02 | locus YKR091W, strain srl3, stronger effect = lower value 1 | locus YLL001W, strain dnm1, stronger effect = lower value 1.01 | locus YLL026W, stronger effect = lower value 1 | locus YLL041C, strain sdh2, stronger effect = lower value 1.01 | locus YLR027C, strain aat2, stronger effect = lower value 1.01 | locus YLR221C, strain rsa3, stronger effect = lower value 1.01 | locus YLR258W, strain gsy2, stronger effect = lower value 1 | locus YLR262C, strain YPT6 (second series), stronger effect = lower value 0.995 | locus YLR320W, strain mms22, stronger effect = lower value 1 | locus YLR342W, strain FKS1, stronger effect = lower value 1 | locus YLR357W, strain rsc2, stronger effect = lower value 1.01 | locus YLR370C, strain arc18, stronger effect = lower value 1.01 | locus YLR384C, strain iki3, stronger effect = lower value 1.01 | locus YML120C, strain ndi1, stronger effect = lower value 1.01 | locus YMR058W, strain fet3, stronger effect = lower value 1.01 | locus YMR125W, strain sto1, stronger effect = lower value 1.01 | locus YMR129W, stronger effect = lower value 1 | locus YMR205C, strain PFK2, stronger effect = lower value 1 | locus YMR231W, strain pep5, stronger effect = lower value 1 | locus YMR263W, strain SAP30, stronger effect = lower value 1.01 | locus YMR307W, strain GAS1, stronger effect = lower value 1.03 | locus YNL071W, strain lat1, stronger effect = lower value 1.01 | locus YNL153C, strain GIM3, stronger effect = lower value 0.99 | locus YNL175C, strain NOP13, stronger effect = lower value 1.01 | locus YNL197C, strain WHI3, stronger effect = lower value 1.01 | locus YNL209W, strain ssb2, stronger effect = lower value 1 | locus YNL224C, strain SQS1, stronger effect = lower value 1.01 | locus YNL248C, strain rpa49, stronger effect = lower value 1 | locus YNL322C, strain KRE1 (second series), stronger effect = lower value 1 | locus YNL322C, strain KRE1, stronger effect = lower value 1.01 | locus YNR049C, strain mso1, stronger effect = lower value 1.01 | locus YOR001W, strain rrp6, stronger effect = lower value 1 | locus YOR070C, strain gyp1, stronger effect = lower value 1.01 | locus YOR080W, strain dia2, stronger effect = lower value 0.994 | locus YOR083W, strain WHI5 (second series), stronger effect = lower value 1 | locus YOR083W, strain WHI5, stronger effect = lower value 0.994 | locus YOR106W, strain vam3, stronger effect = lower value 1.01 | locus YOR265W, strain rbl2, stronger effect = lower value 1.01 | locus YOR270C, strain vph1, stronger effect = lower value 1.03 | locus YOR290C, strain snf2, stronger effect = lower value 0.965 | locus YPL051W, strain arl3, stronger effect = lower value 1 | locus YPL078C, strain atp4, stronger effect = lower value 1 | locus YPL106C, strain sse1, stronger effect = lower value 0.984 | locus YPL240C, strain hsp82, stronger effect = lower value 0.991 | locus YPL241C, strain CIN2, stronger effect = lower value 1.01
